The record followed here is PubChem BioAssay (NCATS).

The structures appear in SMILES notation. Several values for one entry are separate records, joined by “and”; a condition that tells them apart may be missing. Equal values may be shown once. Results filed as inconclusive are left out. Activity calls are given as the source filed them. Unless noted, calls follow the shape of the dose curve; as a rule, active = well fitted curve in the direction sought with a large enough effect; inconclusive = small, poorly fitted or top-dose-only effect, or another doubt; inactive = no such curve, though single readings can be large; an effect the other way counts as inactive or inconclusive. Bounds are passed on as bounds.

The nature of experiment [1]: HEK293 12hr Apoptosis Induction qHTS against the NCATS CANVASS Library (AID 1347361). Also: potency is read from the fitted curve at half-maximal effect. In outline:
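HEK293 cells (500/well, DMEM + 10% FBS) were exposed to natural products across an 11-point series for 12 hours at 37 degrees C. Caspase-3/7 activity was then measured with DEVD luciferase luminescence after 15 min at room temperature.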
A general note: Quantitative high-throughput screening tests each substance at several concentrations.

A short description of experiment [2]: KB-3-1 Cancer Cell Toxicity qHTS against the NCATS CANVASS Library (AID 1347366). Also: potency is read from the fitted curve at half-maximal effect; nearly all actives have a fitted effect of over 75% in size. In outline:
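CellTiter-Glo luminescence measured viability after 72 h at 37C. KB-3-1 cells were seeded at 500 per well in DMEM/10% FBS.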

Experiment [3] in a line: qHTS for Hypoxia signaling pathway (HIF-1) antagonists against the NCATS CANVASS Library (AID 1347374). Also: nearly all actives have a fitted effect of over 60% in size. Also: potency is read from the fitted curve at half-maximal effect. In outline: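 HRE-bla ME-180 cells in medium with 0.5% dialyzed FBS received compounds (11-point series) plus CoCl2 (60 uM addition stock) for 17 hrs at 37C. Beta-lactamase activity read with CCF4 (405 nm ex, 460/530 nm em); CellTiter-Glo viability measured in same wells.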

The nature of experiment [4]: qHTS for Antimalaria activity screened against the NCATS CANVASS Library (AID 1347380). Also: nearly all actives have a fitted effect of over 40% in size. Also: potency is read from the fitted curve at half-maximal effect.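 As to activity change, negative = inhibition: Plasmodium falciparum strain Dd2 asexual parasites grown in red blood cells.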 In outline: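 Dd2 strain, infected erythrocytes 2.5% Hct final / 0.3% parasitemia. 11-pt qHTS titration, 72 h, 37C, 5% O2, 5% CO2. Lysis buffer + SYBR Green, 18 h, fluorescence 485/535 nm.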
The nature of experiment [5]: Stat Signaling Pathway (AID 446; active = well fitted curve in either direction with a large enough effect, not every such curve was filed as active;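 also: ME-180 cervical cancer cells given 40 pM IL-6 alongside compound; SIE-controlled beta-lactamase reporter measured as 460/530 nm FRET emission ratio; % is scaled to controls: 0 for no effect and ±100 for the full control effect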). As to conditions: ME-180 SIE beta-lactamase reporter, IL-6 stimulated, 5 h. In outline: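 Reporter line: ME-180 cervical carcinoma, SIE-beta-lactamase. Treatment: compound with 40 pM IL-6, 5 hrs, 37 C, in low-serum OPTI-MEM with 10 mM HEPES pH 7.3. Detection: 460/530 nm fluorescence.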
In experiment [6] the target is Glucocorticoid receptor (Homo sapiens) (UniProt P04150). Put plainly: GR-GFP Redistribution (AID 450;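 active = compounds whose dose series gives a full or clear partial fitted curve of increased nuclear translocation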; also: potency is read from the fitted curve at half-maximal effect). As to conditions: U2OS GR-GFP nuclear translocation, laser cytometry, 2 h.
For experiment [7] the target is unchanged. Put plainly: GR-EFC Redistribution (AID 451; calls by dose curve; also: potency is read from the fitted curve at half-maximal effect). The note with it: CHO-K1 GR-EFC translocation, beta-gal luminescence, 2 h. In outline:
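Translocation of GR-ED fusion to nuclear EA restores b-gal, read by luminescence after 1 h room-temperature detection. Engineered CHO-K1 biosensor cells, 1,000/well, exposed 2 h at 37 C to titrations up to 46 uM final.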

In experiment [8] the target is Mitogen-activated protein kinase 10 (Mus musculus) (UniProt Q61831). Put plainly: JNK3 AlphaScreen Assay (AID 530; active = well fitted curve in either direction with a large enough effect, not every such curve was filed as active;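 also: kinase came from lysate of stimulated human HepG2 cells; signal reports phosphorylation of biotinylated GST-cJun 1-79 at Ser73 with 10 µM ATP; % is scaled to controls: 0 for no effect and ±100 for the full control effect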). In outline: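 Compound titrations were preincubated 15 minutes at room temperature with substrate, antibody and pre-activated JNK3-containing HepG2 lysate. Reactions were started with 10 uM ATP and stopped with EDTA-containing bead buffer for AlphaScreen detection.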
For orientation: In Alpha technology, singlet oxygen from a donor bead excites a nearby acceptor bead.

Experiment [9] addresses 3',5'-cyclic-AMP phosphodiesterase 4B (Homo sapiens) (UniProt Q07343). Put plainly: qHTS Assay for Inhibitors of PDE-IV (AID 607; active = well fitted activation curve with a large enough effect in the main read-out, with a control signal flat, not every such curve was filed as active; also: % of control where 0% means no effect). In outline: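 Cell-based read-out of cAMP via a modified cyclic nucleotide-gated channel and membrane potential dye (535/590 nm) in HEK293 cells expressing PDE4 endogenously. Compounds tested up to 22.9 uM final; 100 uM RO 20-1724 reference.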

Experiment [10] concerns the target DNA dC->dU-editing enzyme APOBEC-3G (Homo sapiens) (UniProt Q9HC16). Nature of the experiment: qHTS for inhibitors of Vif-A3G interactions: Validation (AID 588379). Also: 0% is about no effect. In outline: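 HeLa cells stably expressing Vif and A3G-eYFP, 700 cells/well, incubated overnight at 37 deg C, then exposed to compound overnight at 37 deg C. Inhibition of Vif-mediated degradation read as increased yellow fluorescence (Ex 488/Em 500-530) by laser-scanning cytometry.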

Experiment [11] can be described thus: Primary qHTS for small molecule stabilizers of the endoplasmic reticulum resident proteome: Secreted ER Calcium Modulated Protein (SERCaMP) assay (AID 1508630). Also: % is scaled to controls: 0 for no effect and ±100 for the full control effect. In outline: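 GLuc-SERCaMP-expressing SH-SY5Y cells, pretreated 16 h with compound, are challenged with thapsigargin to empty ER calcium stores; after 4 h, coelenterazine is added directly to the medium and luminescence is imaged.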

In experiment [12] the target is Cytochrome P450 1A2 (Homo sapiens) (UniProt P05177). Nature of the experiment: p450-cyp1a2 (AID 410; calls by dose curve; also: potency is read from the fitted curve at half-maximal effect). In outline: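 Luminescent readout of luciferin formed from Luciferin-ME by human CYP1A2; data normalized against complete inhibition by 57 uM furafylline. Enzyme 20nM, substrate 100uM at Km, 100mM KPO4 buffer, 60 min reaction at room temperature.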
Experiment [13] concerns the target Ubiquitin carboxyl-terminal hydrolase 1 (Homo sapiens) (UniProt O94782). Put plainly: Inhibitors of USP1/UAF1: Pilot qHTS (AID 504865).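 Also: rhodamine fluorescence freed from ubiquitin-rhodamine substrate followed over time; top concentration of the series differs between compounds; % is scaled to controls: 0 for no effect and ±100 for the full control effect; nearly all actives have a fitted effect of over 35% in size.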 In outline:
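Deubiquitinase activity followed as kinetic rhodamine fluorescence release from 150 nM Ub-Rho. 1 nM USP1/UAF1 with compound, after 15 min room-temperature preincubation, in HEPES pH 7.8 buffer containing TCEP, EDTA, BSA and Tween-20.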

Experiment [14] in a line: Secretion counterscreen for inhibitors of the SERCaMP assay screened against the NCATS CANVASS Library (AID 1347390).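 Also: light from luciferase secreted into medium read as a measure of general secretion; % is scaled to controls: 0 for no effect and ±100 for the full control effect.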 In outline: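 Counterscreen for secretory-pathway interference: after 4 h attachment, SH-SY5Y-GLuc cells were exposed 20 hours to compounds (final 0.001 - 77 uM), then coelenterazine added and GLuc luminescence recorded; Brefeldin A served as control.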
In general terms: The purpose of a counterscreen is to sort out artefacts and off-target activity.

Experiment [15] is described as follows: qHTS Assay for Lipid Storage Modulators (AID 1519; calls by dose curve). As to conditions: Drosophila S3 cells, BODIPY lipid droplet/cell ratio, laser cytometry, cells loaded with oleic acid. In outline: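 Cells seeded at 5,000 per well were treated with compounds over a concentration series and loaded with oleic acid (400 uM, as added). Lipid droplet fluorescence (488 nm excitation, 500-530 nm channel) was read by laser-scanning cytometry and normalized to 20 uM Triacsin C.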

Experiment [16] is described as follows: HEK293 18hr Apoptosis Induction qHTS against the NCATS CANVASS Library (AID 1347357). Also: 0% is about no effect. In outline: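 Caspase-Glo 3/7 luminescence (15 min, room temperature) measured apoptosis after an 18-hour, 37 degrees C exposure of HEK293 cells (500 cells/well) to compounds in 11 points.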
Experiment [17] is described as follows: Inflammasome Signaling qHTS Counterscreen: IL-1-beta AlphaLISA counterscreen against the NCATS CANVASS Library (AID 1347381).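 Also: cell-free check with purified IL-1β in medium and no THP-1 cells; 0% is about no effect.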 In outline:
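Cell-free interference check: compounds added to medium spiked with 4 pg purified IL-1β. Anti-IL-1β acceptor beads (6 ug/mL) with 0.6 nM biotinylated antibody added for 1 h at RT, then streptavidin donor beads (24 ug/mL) for 30 min in the dark. AlphaLISA read at 680/615 nm.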

Setting [18] is: measured here: cell count channel max response.
[19] abbreviates: measured here: lipid channel max response.

Chain of DNA dC->dU-editing enzyme APOBEC-3G (Homo sapiens) (Q9HC16 whole entry, looked up): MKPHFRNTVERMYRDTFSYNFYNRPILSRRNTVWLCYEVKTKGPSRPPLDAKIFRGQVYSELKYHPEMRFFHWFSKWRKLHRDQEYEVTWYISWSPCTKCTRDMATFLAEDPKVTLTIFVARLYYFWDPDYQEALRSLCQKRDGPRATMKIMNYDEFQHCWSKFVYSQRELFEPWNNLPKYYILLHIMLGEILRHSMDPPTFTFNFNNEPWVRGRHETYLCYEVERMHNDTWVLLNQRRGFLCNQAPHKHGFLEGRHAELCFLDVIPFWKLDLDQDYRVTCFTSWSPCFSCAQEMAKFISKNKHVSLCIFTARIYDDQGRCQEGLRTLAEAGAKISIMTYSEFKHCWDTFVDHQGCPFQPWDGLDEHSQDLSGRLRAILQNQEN
Chain of Ubiquitin carboxyl-terminal hydrolase 1 (Homo sapiens) (O94782 whole entry, looked up): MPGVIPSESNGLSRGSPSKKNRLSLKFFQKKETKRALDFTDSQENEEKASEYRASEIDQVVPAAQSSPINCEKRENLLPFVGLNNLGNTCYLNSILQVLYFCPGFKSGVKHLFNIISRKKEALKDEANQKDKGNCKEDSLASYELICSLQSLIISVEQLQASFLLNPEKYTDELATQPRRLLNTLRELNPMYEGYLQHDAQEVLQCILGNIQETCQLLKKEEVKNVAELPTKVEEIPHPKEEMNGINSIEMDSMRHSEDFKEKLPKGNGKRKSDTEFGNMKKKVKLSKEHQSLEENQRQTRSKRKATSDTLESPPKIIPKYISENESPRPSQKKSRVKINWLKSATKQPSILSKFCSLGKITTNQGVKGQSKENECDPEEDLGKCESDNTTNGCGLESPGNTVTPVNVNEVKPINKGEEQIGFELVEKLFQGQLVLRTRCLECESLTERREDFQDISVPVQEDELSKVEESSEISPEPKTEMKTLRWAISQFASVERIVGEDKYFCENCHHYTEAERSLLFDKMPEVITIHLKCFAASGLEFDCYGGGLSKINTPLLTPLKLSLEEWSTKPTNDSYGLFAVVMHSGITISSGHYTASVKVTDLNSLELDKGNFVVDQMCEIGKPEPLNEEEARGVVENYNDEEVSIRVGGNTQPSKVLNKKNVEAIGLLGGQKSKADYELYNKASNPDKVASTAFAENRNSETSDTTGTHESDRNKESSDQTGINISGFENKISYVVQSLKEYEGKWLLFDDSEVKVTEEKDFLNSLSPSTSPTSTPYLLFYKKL
Chain of 3',5'-cyclic-AMP phosphodiesterase 4B (Homo sapiens) (Q07343 whole entry, looked up): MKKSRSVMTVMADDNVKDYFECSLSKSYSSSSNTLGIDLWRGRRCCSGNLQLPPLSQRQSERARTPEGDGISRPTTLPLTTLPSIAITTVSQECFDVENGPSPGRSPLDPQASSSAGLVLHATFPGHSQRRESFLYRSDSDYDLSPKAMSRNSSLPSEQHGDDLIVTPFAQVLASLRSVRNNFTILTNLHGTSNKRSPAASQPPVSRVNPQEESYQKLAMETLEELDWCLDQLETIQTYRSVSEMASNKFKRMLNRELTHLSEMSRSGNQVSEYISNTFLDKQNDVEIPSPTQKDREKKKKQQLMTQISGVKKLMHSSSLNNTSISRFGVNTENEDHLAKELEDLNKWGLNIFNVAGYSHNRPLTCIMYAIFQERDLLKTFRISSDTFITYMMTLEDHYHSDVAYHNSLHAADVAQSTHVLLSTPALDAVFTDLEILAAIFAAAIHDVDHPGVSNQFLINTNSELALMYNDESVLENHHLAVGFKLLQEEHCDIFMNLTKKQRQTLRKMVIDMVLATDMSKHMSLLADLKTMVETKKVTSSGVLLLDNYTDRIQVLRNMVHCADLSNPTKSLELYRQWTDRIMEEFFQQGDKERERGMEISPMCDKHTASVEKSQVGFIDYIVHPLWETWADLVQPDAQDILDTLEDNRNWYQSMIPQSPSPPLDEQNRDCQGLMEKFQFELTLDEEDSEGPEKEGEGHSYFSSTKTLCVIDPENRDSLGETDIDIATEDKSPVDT
Chain of Glucocorticoid receptor (Homo sapiens) (P04150 whole entry, looked up): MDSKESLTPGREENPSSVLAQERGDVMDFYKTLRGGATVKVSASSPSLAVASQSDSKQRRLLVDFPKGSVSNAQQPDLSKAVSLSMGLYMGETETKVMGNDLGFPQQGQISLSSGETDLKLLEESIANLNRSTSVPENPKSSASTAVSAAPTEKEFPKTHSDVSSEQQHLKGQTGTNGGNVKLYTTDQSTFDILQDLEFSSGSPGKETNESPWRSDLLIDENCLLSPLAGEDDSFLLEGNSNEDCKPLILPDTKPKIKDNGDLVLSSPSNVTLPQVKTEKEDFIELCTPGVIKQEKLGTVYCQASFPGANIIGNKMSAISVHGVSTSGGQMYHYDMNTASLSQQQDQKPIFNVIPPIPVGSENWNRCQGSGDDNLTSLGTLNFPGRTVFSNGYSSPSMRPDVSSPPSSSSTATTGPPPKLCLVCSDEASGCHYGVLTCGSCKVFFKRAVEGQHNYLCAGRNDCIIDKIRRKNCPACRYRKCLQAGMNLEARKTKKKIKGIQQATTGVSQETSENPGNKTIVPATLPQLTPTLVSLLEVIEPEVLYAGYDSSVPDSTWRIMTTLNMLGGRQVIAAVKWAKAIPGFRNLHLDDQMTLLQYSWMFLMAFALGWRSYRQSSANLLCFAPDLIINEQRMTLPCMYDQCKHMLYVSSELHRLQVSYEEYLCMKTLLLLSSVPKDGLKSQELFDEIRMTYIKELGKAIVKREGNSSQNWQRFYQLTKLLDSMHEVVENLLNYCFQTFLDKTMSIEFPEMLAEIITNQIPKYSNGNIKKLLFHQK
Chain of Cytochrome P450 1A2 (Homo sapiens) (P05177 whole entry, looked up): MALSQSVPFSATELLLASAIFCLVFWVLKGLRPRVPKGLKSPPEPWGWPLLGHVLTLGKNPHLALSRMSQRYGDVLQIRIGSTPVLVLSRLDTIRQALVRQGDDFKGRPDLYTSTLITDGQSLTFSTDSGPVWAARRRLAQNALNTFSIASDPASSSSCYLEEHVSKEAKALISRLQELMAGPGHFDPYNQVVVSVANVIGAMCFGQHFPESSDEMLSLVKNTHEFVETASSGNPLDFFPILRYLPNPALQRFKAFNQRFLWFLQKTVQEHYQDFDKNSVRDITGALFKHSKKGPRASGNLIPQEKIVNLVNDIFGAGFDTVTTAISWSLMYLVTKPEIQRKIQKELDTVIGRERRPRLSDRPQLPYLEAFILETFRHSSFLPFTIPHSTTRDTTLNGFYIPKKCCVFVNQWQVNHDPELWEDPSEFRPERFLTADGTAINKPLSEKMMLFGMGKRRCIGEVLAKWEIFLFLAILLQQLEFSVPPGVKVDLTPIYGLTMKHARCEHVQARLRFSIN

Turning to `CC1=CC2=C[C@H](C)C[C@@]23OC(=C(C)C3=O)CC(C)(C)/C=C/C1=O`, the Potency in [1] was 0.935 µM (active); in [2] it was 2.64 µM (active); in [3], 0.265 µM (active); in experiment [4], 2.36 µM (active).
`COc1ccc2[nH]c(I)c(CCNC(C)=O)c2c1`: in experiment [5] (at 38 µM (top of the series)), the activity, negative = inhibition was 3.36% (inactive). For the same compound, the Potency in experiment [6] and in [7] was > 46 µM (inactive) throughout. Besides, the Potency result in experiment [8], in experiment [9], in experiment [10] and in [11] was “inactive” throughout.
Take `N[C@H](Cn1ccc(=O)n(Cc2ccccc2C(=O)O)c1=O)C(=O)O`: the Potency entry in experiment [12], in experiment [8], in [9], in experiment [13], in [10] and in experiment [11] was “inactive” each time. Moreover, the Potency in experiment [6] and in experiment [7] was > 46 µM (inactive) each time.
With `C/C=C1\C2C=C(C)CC1(N)c1ccc(=O)[nH]c1C2` (centres undefined), the Potency entry in experiment [13] and in [11] was “inactive” each time.
On to `O=Cc1ccc2n1C[C@@]1(C[C@H](O)[C@H](O)CO1)OC2`, for which the Potency result in [1], in experiment [3] and in experiment [14] was “inactive” each time.
Take `CSc1nc(N)c2ncn([C@H]3O[C@H](COP(=O)(O)OP(=O)(O)OP(=O)(O)O)[C@@H](O)[C@@H]3O)c2n1`: the Potency in experiment [6] and in [7] was > 46 µM (inactive) each time. For the same compound, the Potency entry in experiment [8], in experiment [9], in experiment [10] and in [11] was “inactive” throughout.
On to `N[C@@H](Cn1cc(I)c(=O)n(Cc2ccc(C(=O)O)cc2)c1=O)C(=O)O`, for which the Potency in experiment [12] was 31.6 µM (active); in [6] it was > 46 µM (inactive); in experiment [7], > 46 µM (inactive). Moreover, the Potency entry in experiment [8], in [13] and in [10] was “inactive” each time. The activity change, negative = inhibition in experiment [15] (at 57.5 µM (top of the series)) was 2.45% (inactive). Further, the results for the max response in experiment [15] (setting [18]) and in experiment [15] (setting [19]) were 4.58% and 1.43%, respectively.
In the case of `CN1CCN2c3ccccc3Cc3ccccc3[C@@H]2C1`, the activity, negative = inhibition is 2.47% (inactive) in experiment [5] (at 17.2 µM (top of the series)) and -1.53% (inactive) in [5] (at 38 µM (top of the series)). In addition, the Potency in experiment [6] is > 46 µM (inactive) and > 20.6 µM (inactive); in experiment [7], > 46 µM (inactive) and > 20.6 µM (inactive). Besides, the Potency entry in experiment [8], in experiment [9] and in experiment [13] was “inactive” each time. In addition, the activity change, negative = inhibition in experiment [15] (at 25.7 µM (top of the series)) was -3.71% (inactive). The max response in [15] (setting [18]) is -3.28%; in [15] (setting [19]), -8.62%.
For the compound `C=C1C[C@@]23C=CC(=O)[C@@](C)(CCCC(C)C(=O)O)[C@@H]2C[C@@H]1CC3` (some centres undefined), the Potency entry in experiment [16], in experiment [1], in experiment [4] and in [14] was “inactive” in each case. In experiment [17], the compound was called inactive.
